The supplement of paper PMC11417369
Over roughly 25,000 sequences, “ln(normalized median fluorescence intensity)” has its median near 9.7; the highest 2% begin near 11. What follows is part of a selection rich in the highest values, with near analogues and random picks from the rest.

These sequences were tested on PfAP2-HC AP2 domain (GST-tagged) (assay: gcPBM binding intensity (ln(normalized median fluorescence intensity)); higher = stronger DNA binding).
Summary of the method: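 Alexa488 anti-GST antibody, scanned at 488 nm, detected GST-tagged P. falciparum DNA-binding domains that had been expressed in E. coli and incubated for 1 h on an Agilent 4 × 180k array. The array carried primer-extended double-stranded 36-bp intergenic genomic probes and negative controls. Binding intensity is the highest Masliner-normalised natural-log median intensity across replicate spots of either orientation of each probe.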
With TATATATAATACAGTATGCACTATTTTTATTAAAAA the “gcPBM binding intensity (ln)” value was 9.41. TTTTTGTTATATAAAGTGCAGTGACAAGCAGTTTAA was tested, and the “gcPBM binding intensity (ln)” value was 9.56. With “AACACGCGCAGACACACACACACACCCACATATATA [CACACA_site2205]” the “gcPBM binding intensity (ln)” value was 10.6. With “CATAGATACATACACGCACACACATATATATATATA [CACACA_site13]” the “gcPBM binding intensity (ln)” value was 10.3. With “AACTTGTATTTATACACACACACACTAGCTTTTTTT [CACACA_site5132]” the “gcPBM binding intensity (ln)” value was 10.4. For “AATATAAGCAAATACACACACACATATATATATATA [CACACA_site3805]”, the “gcPBM binding intensity (ln)” value was 10.7. For “CTTACCAAAAAACACACACACACAAAATATATAAAT [CACACA_site1870]”, the “gcPBM binding intensity (ln)” value was 11.2. In the case of “TCTTTTAAACAGTACACACACACATATATATATATA [CACACA_site924]”, the “gcPBM binding intensity (ln)” value is reported as 10.7. For “AACAGACAGAAACACACACACATATATATATATATA [CACACA_site3394]”, the “gcPBM binding intensity (ln)” value was 10.8. In the case of “TTTCTTTTTTCTGTTATTATTATAAAACGATATTTA [TGCATGCA_negctrl_site167]”, the “gcPBM binding intensity (ln)” value is reported as 9.58. In the case of “ACCTATTTCAAACACACACACACACTAGCAAACATA [CACACA_site4695]”, the “gcPBM binding intensity (ln)” value is reported as 10.9. “TAAAATATAAAACACACACACATATATATATATATT [CACACA_site224]” was tested, and the “gcPBM binding intensity (ln)” value was 10.3. “ATGAACATATCAATTCTCAAAATAGGATGAGAGCAT [CACACA_negctrl_site230]” was tested, and the “gcPBM binding intensity (ln)” value was 9.6. In the case of “AAATATAAACGGCACACACACAAAAAAAGAAAAAAA [CACACA_site649]”, the “gcPBM binding intensity (ln)” value is reported as 11. In the case of “AATTTTTTTTTTTTTTTTTTTTATATATGTGTGTGT [XGTACX_negctrl_site129]”, the “gcPBM binding intensity (ln)” value is reported as 11. With “TATATATAAAAAACATGTACACAAATTTACATACAT [XGTACX_site4777]” the “gcPBM binding intensity (ln)” value was 9.79. With “TATATTTTTATAATAACACACGATATATGTTTAGGA [CACACA_site1283]” the “gcPBM binding intensity (ln)” value was 9.63. For “TATATTTAAGTACATAAATAAGCCCATTTACATACA [CACACA_negctrl_site1224]”, the “gcPBM binding intensity (ln)” value was 9.37. “AAAAAAAACAAACACACACACAAATATTTATATATT [CACACA_site436]” was tested, and the “gcPBM binding intensity (ln)” value was 10.5. “AGCAGACACCAACACACACACATATATATATATATA [CACACA_site337]” was tested, and the “gcPBM binding intensity (ln)” value was 10.5. For “TTTTTTTAAAGAATTATCATAAAATGATTGCATCAT [XGTACX_negctrl_site141]”, the “gcPBM binding intensity (ln)” value was 9.34. With “TACACGTTCTACATTTGTACTTAATTTATACATAAG [XGTACX_site1579]” the “gcPBM binding intensity (ln)” value was 9.79. For “TATACAGATATATATACACACATATATATAAATACA [CACACA_site4383]”, the “gcPBM binding intensity (ln)” value was 9.97. With “TTTTTCATAAATATATGTACATATATTTTATATAAC [XGTACX_site3402]” the “gcPBM binding intensity (ln)” value was 9.66. In the case of “ATTTCACAGAGACACACACACAATATATTTCCTTTT [CACACA_site7773]”, the “gcPBM binding intensity (ln)” value is reported as 10.3. “AGTAAAAGAAAGCACACACACATGTATATAGGTATG [CACACA_site7759]” was tested, and the “gcPBM binding intensity (ln)” value was 10.9. For “AAAAAAAAAAAAAAAACACACATACCCATATATTTT [CACACA_site6013]”, the “gcPBM binding intensity (ln)” value was 9.85. In the case of “TGGGATAGATCATTTACACACACAAAAAAAAAAAAA [CACACA_site2140]”, the “gcPBM binding intensity (ln)” value is reported as 9.89. “TTTCATTTTTTTACATGTACGCAAAAGTGTGTAGTT [XGTACX_site6582]” was tested, and the “gcPBM binding intensity (ln)” value was 9.78. “AAAACAAACAGACACACACACATATATATATATATA [CACACA_site3655]” was tested, and the “gcPBM binding intensity (ln)” value was 10.8. With “TTACTCAAACAAACAAAAAAAAAAAAAAAAAAAAAA [TGCATGCA_negctrl_site457]” the “gcPBM binding intensity (ln)” value was 8.89. “TGTTGTAACAAAAGTACACACACATTTCTATAAATT [CACACA_site8894]” was tested, and the “gcPBM binding intensity (ln)” value was 9.86. In the case of “ACAATATGCAAAAAGTGTACACATTCATTTATATAA [XGTACX_site1061]”, the “gcPBM binding intensity (ln)” value is reported as 10.1. In the case of “CGTAGCCACACTAACACACACAAATATACACAATCA [CACACA_site7379]”, the “gcPBM binding intensity (ln)” value is reported as 10.7. In the case of “ATAAATATGGAGCACACACACATAAACATACCTATA [CACACA_site6336]”, the “gcPBM binding intensity (ln)” value is reported as 10.8. For “AAAATCACAAAACACACACACACAAAAAAAAAAAAA [CACACA_site1443]”, the “gcPBM binding intensity (ln)” value was 10.5. With “TATATATATATATACACACACACACCGATATATATA [CACACA_site8813]” the “gcPBM binding intensity (ln)” value was 10.5. For “TATTTAAAATAATGTGCAAAAGAATAAATAAATAAA [TGCATGCA_negctrl_site194]”, the “gcPBM binding intensity (ln)” value was 9.74. “TTGTTAGAGTATATTGAAAGGATAACCTTTTTTTAT [XGTACX_negctrl_site122]” was tested, and the “gcPBM binding intensity (ln)” value was 9.43. In the case of “CATATAAATAAACACACACACACATATATATATATA [CACACA_site5309]”, the “gcPBM binding intensity (ln)” value is reported as 10.5. “CATATATGTGATAACACGCACACAAATGTATAGAAT [CACACA_site2594]” was tested, and the “gcPBM binding intensity (ln)” value was 10.4. For “ACATAATTAACAAATACACACACACCCACCCACAAA [CACACA_site8069]”, the “gcPBM binding intensity (ln)” value was 10.7. With “AATAGAATAATCCTTACACACACACCCACACGAATA [CACACA_site8053]” the “gcPBM binding intensity (ln)” value was 10.4. “TATATAATATATATGACACACATATTTATATAAATA [CACACA_site4054]” was tested, and the “gcPBM binding intensity (ln)” value was 9.57. “TATATAACTAAAATAACACACATATATAAAAATATA [CACACA_site7416]” was tested, and the “gcPBM binding intensity (ln)” value was 9.88. With “TTTGGTTATATTTAAAAAAGACTAATGAAAATTAAA [XGTACX_negctrl_site526]” the “gcPBM binding intensity (ln)” value was 9.35. “AAAAAAAAAAAAAAAAAAAAAAAAAAAATACGAAAG [GTGCAC_negctrl_site729]” was tested, and the “gcPBM binding intensity (ln)” value was 9.46. In the case of “ACATATATATATATATATATATATATATATAGATAG [CACACA_negctrl_site783]”, the “gcPBM binding intensity (ln)” value is reported as 9.92. With “AAAAAAAAAAAAAACATACACACAAATATATACATA [CACACA_site4010]” the “gcPBM binding intensity (ln)” value was 10. For “CATTTGCCCAGGCACACACACATAAAAAGAAAAATA [CACACA_site356]”, the “gcPBM binding intensity (ln)” value was 10.2. For “TATACAGATGGACACACACACATATATATATATATA [CACACA_site5272]”, the “gcPBM binding intensity (ln)” value was 11. In the case of “GTATCAAAAGAATACACACACACATACATATATATA [CACACA_site3796]”, the “gcPBM binding intensity (ln)” value is reported as 11.3. In the case of “TTTATATTAATTTGTGTAAATGCATATGATGAGCAT [XGTACX_negctrl_site254]”, the “gcPBM binding intensity (ln)” value is reported as 9.41. “GCACATAAATATATGACACACACACCGATTATATAT [CACACA_site9003]” was tested, and the “gcPBM binding intensity (ln)” value was 10.8. With “TACAGACAGAAACACACACACACGCATAAAAAAAAA [CACACA_site1514]” the “gcPBM binding intensity (ln)” value was 10.5. “CATACAGATGGACACACACACACACCCACAGACAAA [CACACA_site4431]” was tested, and the “gcPBM binding intensity (ln)” value was 10.5. “TATGGAATAAATTTATCCATACATCTTATAACATAT [XGTACX_negctrl_site500]” was tested, and the “gcPBM binding intensity (ln)” value was 9.63.
